Compounds without any hit were thinned out: in the full panel of roughly 83,000, 20% have a hit.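 In brief: 96-well plates, 48 h treatment, single concentration, percent growth endpoint.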 Values without a mark were called inactive. The source made the active and inactive calls. How the source made its calls: active means growth percent below 10; inactive means the rest.

Among the test systems are SK-MEL-2 melanoma; EKVX NSCLC; SN12C renal; UO-31 renal; TK-10 renal; ACHN renal; CAKI-1 renal; A498 renal; CCRF-CEM leukemia; MOLT-4 leukemia; SR leukemia; RPMI-8226 leukemia; OVCAR-8 ovarian; OVCAR-5 ovarian; OVCAR-4 ovarian; SK-OV-3 ovarian; IGROV1 ovarian; OVCAR-3 ovarian; HS 578T breast; NCI/ADR-RES ovarian.
Holding throughout (assay): NCI-60 one-dose screen, 48 h (100 = growth as untreated, 0 = no growth, -100 = all killed)
Holding throughout (settings): 10 µM unless noted

Turning to `Cc1cccc2c(N)c3ccccc3nc12`, the growth with SK-MEL-2 melanoma was -28.5% (active); with EKVX NSCLC, 1.94% (active); in the test with SN12C renal it was -9.63% (active); in the test on UO-31 renal it was -53.9% (active); in the test with TK-10 renal, -5.29% (active); in the test on ACHN renal, -18.6% (active). In addition, the growth in the test with CAKI-1 renal was -21.9% (active); in the test with A498 renal, -46.5% (active); in the test with CCRF-CEM leukemia, 6.63% (active); with MOLT-4 leukemia, 2.71% (active); in the test with SR leukemia, 2.95% (active); in the test on RPMI-8226 leukemia it was -15.4% (active). The growth with OVCAR-8 ovarian is -9.82% (active); in the test on OVCAR-5 ovarian, 7.56% (active); in the test on OVCAR-4 ovarian, 1.48% (active); with SK-OV-3 ovarian it was -3.15% (active); with IGROV1 ovarian, -13.2% (active); in the test with OVCAR-3 ovarian it was -17.3% (active). The results for the growth in the test with HS 578T breast and in the test with NCI/ADR-RES ovarian were 16.5% and -47.5% (active), respectively.

In the case of `CCOC(=O)c1cc(CC)sc1NC(=O)CC(C)=O`, the growth with SK-MEL-2 melanoma was 61.5%; with EKVX NSCLC, 51%; in the test with SN12C renal it was 53%; with UO-31 renal, 40.8%; in the test on TK-10 renal it was 70.9%; with ACHN renal it was 39.9%. Also, the growth is 53.1% with CAKI-1 renal; 98.7% in the test with A498 renal; 35.5% with CCRF-CEM leukemia; 14.4% with MOLT-4 leukemia; 35.1% in the test with SR leukemia; 37.4% in the test on RPMI-8226 leukemia. Also, the growth in the test on OVCAR-8 ovarian was 43%; in the test on OVCAR-5 ovarian, 96.7%; with OVCAR-4 ovarian, 43.3%; with SK-OV-3 ovarian, 84.6%; in the test on IGROV1 ovarian it was 59.7%; in the test with OVCAR-3 ovarian, 65.3%. For the same compound, the growth with HS 578T breast was 49.9%; with NCI/ADR-RES ovarian, 40%.

Regarding `O/N=C1\c2ccccc2-c2ccc(F)cc21`, the growth in the test on SK-MEL-2 melanoma was 97.5%; with EKVX NSCLC, 90.4%; in the test on SN12C renal, 94.4%; in the test on UO-31 renal, 47.7%; with TK-10 renal, 84.8%; with ACHN renal, 87.1%. In addition, the growth is 94.1% with CAKI-1 renal; 132% in the test with A498 renal; 86.5% in the test on CCRF-CEM leukemia; 71.6% in the test with MOLT-4 leukemia; 91.2% in the test with SR leukemia; 85.8% with RPMI-8226 leukemia. Moreover, the growth in the test on OVCAR-8 ovarian is 102%; in the test on OVCAR-5 ovarian it was 93.8%; in the test on OVCAR-4 ovarian, 85.8%; in the test with SK-OV-3 ovarian, 97.3%; with IGROV1 ovarian it was 85.4%; in the test on HS 578T breast, 120%. Also, the growth in the test on NCI/ADR-RES ovarian was 107%.

In the case of `CN(C)c1ccc(/C=C/c2ccnc3ccccc23)cc1`, the growth in the test on SK-MEL-2 melanoma is -5.02% (active); in the test with EKVX NSCLC, 22.4%; with SN12C renal it was 36.2%; in the test on UO-31 renal, 50.2%; in the test with TK-10 renal it was 59.5%; in the test on ACHN renal, 47.4%. The growth in the test with CAKI-1 renal is 45.7%; in the test with A498 renal, 62%; with CCRF-CEM leukemia it was 51.1%; in the test with MOLT-4 leukemia it was 33.1%; with SR leukemia, 21%; with RPMI-8226 leukemia it was 11.7%. For the same compound, the growth with OVCAR-8 ovarian was 20.2%; in the test with OVCAR-5 ovarian, 84.4%; in the test on OVCAR-4 ovarian, 69.6%; with OVCAR-3 ovarian, 45.1%; in the test on HS 578T breast it was 53.5%.

Take `O=[N+]([O-])C=C(c1ccccc1)c1ccccc1`: the growth is 95.5% with SK-MEL-2 melanoma; 71% with EKVX NSCLC; 81.1% in the test with SN12C renal; 60.9% in the test with UO-31 renal; 84.8% in the test with TK-10 renal; 85.4% with ACHN renal. In addition, the growth was 57.1% in the test with CAKI-1 renal; 124% in the test on A498 renal; 68.6% in the test on CCRF-CEM leukemia; 70.9% in the test on MOLT-4 leukemia; 22.8% in the test with SR leukemia; 64.5% with RPMI-8226 leukemia. Further, the growth with OVCAR-8 ovarian is 92.5%; in the test on OVCAR-5 ovarian, 83.2%; in the test on OVCAR-4 ovarian it was 79.5%; with SK-OV-3 ovarian it was 78%; in the test on IGROV1 ovarian, 86.5%; with OVCAR-3 ovarian it was 90.1%. The growth in the test with NCI/ADR-RES ovarian was 75.5%.

In the case of `O=S(=O)(O)c1cnccn1`, the growth with SK-MEL-2 melanoma was 102%; in the test on EKVX NSCLC it was 97.4%; in the test with SN12C renal it was 103%; with UO-31 renal, 93.4%; in the test on TK-10 renal, 94%; in the test on ACHN renal, 104%. Moreover, the growth with CAKI-1 renal was 92.3%; in the test on A498 renal, 118%; in the test on CCRF-CEM leukemia, 112%; in the test on MOLT-4 leukemia, 101%; in the test with SR leukemia it was 110%; in the test with RPMI-8226 leukemia, 104%. The growth is 107% with OVCAR-8 ovarian; 96.6% with OVCAR-5 ovarian; 113% in the test with OVCAR-4 ovarian; 89.6% in the test with SK-OV-3 ovarian; 105% in the test on IGROV1 ovarian; 103% with OVCAR-3 ovarian. Besides, the growth was 112% with HS 578T breast and 102% with NCI/ADR-RES ovarian.

As for `N#CC(I)CS(=O)(=O)c1ccccc1` (stereo not given), the growth in the test on SK-MEL-2 melanoma was 91.6%; in the test with EKVX NSCLC it was 103%; in the test with SN12C renal, 93.4%; in the test with UO-31 renal, 77.2%; with TK-10 renal, 89.7%; in the test on ACHN renal it was 36.7%. The growth was 55.4% with CAKI-1 renal; 121% in the test on A498 renal; 3.27% (active) with CCRF-CEM leukemia; 88.9% in the test with MOLT-4 leukemia; 109% with SR leukemia; 101% in the test with RPMI-8226 leukemia. Also, the growth with OVCAR-8 ovarian was 91.5%; in the test on OVCAR-5 ovarian it was 106%; in the test with OVCAR-4 ovarian, 95.4%; in the test on SK-OV-3 ovarian, 102%; in the test with IGROV1 ovarian it was 69.3%; with OVCAR-3 ovarian it was 76.4%. For the same compound, the values for the growth in the test with HS 578T breast and with NCI/ADR-RES ovarian were 114% and 97.4%, respectively.

As for `CCCc1cc(=O)oc2c3c(c4c(c12)OC(C)(C)CC4)OC(C)[C@H](C)[C@@H]3O` (stereo not given in full), the growth with SK-MEL-2 melanoma is 13.6%; in the test with EKVX NSCLC, 90%; in the test with SN12C renal, 81%; with UO-31 renal it was 34.9%; in the test with TK-10 renal, 139%; in the test on ACHN renal, 66.1%. Moreover, the growth was 104% with CAKI-1 renal; 63% in the test on A498 renal; 84.8% with CCRF-CEM leukemia; 54.9% in the test on MOLT-4 leukemia; 45.8% in the test on SR leukemia; 10.5% in the test on RPMI-8226 leukemia. The growth in the test on OVCAR-8 ovarian was 81.7%; with OVCAR-5 ovarian, 86%; with OVCAR-4 ovarian, 83.9%; with SK-OV-3 ovarian it was 95.3%; in the test with IGROV1 ovarian, 12.7%; in the test on OVCAR-3 ovarian it was 112%. In addition, the growth was 74.7% in the test with HS 578T breast and 81.7% with NCI/ADR-RES ovarian.

In the case of `COC(=O)c1ccc(=O)c2nc3/c(=C/O)c(O)cc(=O)c3[nH]c12`, the growth with SK-MEL-2 melanoma was -7.27% (active); in the test with EKVX NSCLC it was 35.3%; with SN12C renal it was -5.75% (active); in the test on UO-31 renal it was 5.33% (active); in the test with TK-10 renal it was 48.1%; with ACHN renal, 28.5%. For the same compound, the growth is 21.5% in the test on CAKI-1 renal; 1.77% (active) in the test with A498 renal; 12.6% in the test with CCRF-CEM leukemia; 3.55% (active) in the test with MOLT-4 leukemia; -11.4% (active) in the test with SR leukemia; 51.1% in the test with RPMI-8226 leukemia. Moreover, the growth was 12.2% in the test with OVCAR-8 ovarian; 54.7% in the test with OVCAR-5 ovarian; 47.4% in the test on OVCAR-4 ovarian; 52% with SK-OV-3 ovarian; -61.2% (active) in the test with IGROV1 ovarian; -4.24% (active) in the test with OVCAR-3 ovarian. Also, the growth with HS 578T breast is -10.3% (active); in the test on NCI/ADR-RES ovarian it was 11%.

The values are drawn from PubChem BioAssay (NCI).
